From PubChem BioAssay (NCATS)
Inconclusive results are not listed. The source made the active and inactive calls. The call rests on the fitted dose curve; in most records, active means well fitted curve in the direction sought with a large enough effect; inconclusive means small, poorly fitted or top-dose-only effect, or another doubt; inactive means no such curve, though single readings can be large; an effect the other way counts as inactive or inconclusive.

Legend:
CRL-7250 = normal cell line; assay: Cytotoxic Profiling of Annotated Libraries Using Quantitative High-Throughput Screening (AID 1296008); settings: Five cell lines viability, CellTiter-Glo ATP luminescence, 48-72 h; max response: stronger effect = lower value; further: nearly all actives have a fitted effect of over 60% in size; on max response: on the % scale 0 is the no-effect control and ±100 the full control effect
Outline: (§1)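 Cytotoxicity was measured as CellTiter-Glo ATP luminescence, read after 10 min at room temperature. Compound treatment of the cells lasted 48 or 72 hr at 37 degrees Celsius in a qHTS format.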

HEK293 = assay: as above; settings: Five cell lines viability, CellTiter-Glo ATP luminescence, 48-72 h; max response: stronger effect = lower value
Outline: as §1

HaCat [1] = assay: as above; settings: Five cell lines viability, CellTiter-Glo ATP luminescence, 48-72 h; max response: stronger effect = lower value
Outline: as §1

KB-3-1 = assay: as above; settings: Five cell lines viability, CellTiter-Glo ATP luminescence, 48-72 h; max response: stronger effect = lower value
Outline: as §1

NIH3T3 = assay: as above; settings: Five cell lines viability, CellTiter-Glo ATP luminescence, 48-72 h; max response: stronger effect = lower value
Outline: as §1

HACAT [2] = assay: qHTS assay to identify novel small-molecules to repurpose for Merkel cell carcinoma treatment (AID 1296009); settings: MCC and control cell lines, CellTiter-Glo viability, 72 h; at 44.8 µM (top of the series) unless noted; further: nearly all actives have a fitted effect of over 60% in size
Outline: (§2)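 Cell viability measured by CellTiter-Glo following 72 hr compound treatment at 37 degree celsius, with NPC and MIPE libraries tested in 8- and 11-point concentration series.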

HEK293T = assay: as above; settings: MCC and control cell lines, CellTiter-Glo viability, 72 h; series mostly up to 44.8 µM
Outline: as §2

C33A = assay: Primary qHTS to identify gynecologic anti-cancer compounds using libraries of approved drugs and bioactive compounds (AID 1345084); settings: Gynecologic cancer cell panel viability, ATPlite luminescence, 48 h; series mostly up to 57.5 µM; further: on the % scale 0 is the no-effect control and ±100 the full control effect; nearly all actives have a fitted effect of over 55% in size
Outline: (§3)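 Cell viability after 48 h drug treatment, ATPlite luminescence readout; five doses.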

CAOV3 = assay: as above; settings: Gynecologic cancer cell panel viability, ATPlite luminescence, 48 h; series mostly up to 57.5 µM
Outline: as §3

CASKI = assay: as above; settings: Gynecologic cancer cell panel viability, ATPlite luminescence, 48 h; series mostly up to 57.5 µM
Outline: as §3

Es-2 = assay: as above; settings: Gynecologic cancer cell panel viability, ATPlite luminescence, 48 h; series mostly up to 57.5 µM
Outline: as §3

HeLa = assay: as above; settings: Gynecologic cancer cell panel viability, ATPlite luminescence, 48 h; series mostly up to 57.5 µM
Outline: as §3

W2 = assay: qHTS profiling for inhibitors of Plasmodium falciparum proliferation (AID 504749);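 further: 0% = DMSO vehicle and full inhibition = artemisinin control; nearly all actives have a fitted effect of over 60% in size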; settings: P. falciparum in erythrocytes, SYBR Green DNA, 72 h; series mostly up to 28.7 µM
Outline: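 In a 72 h erythrocytic culture (37 C, humidified, 5% CO2) at 2.5% hematocrit and 0.3% starting parasitemia, compounds were tested; SYBR Green I in detergent lysis buffer stained parasite DNA overnight.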

CC(C)(O)C1CCC2(C)C3C(O)C4C(C13)C42CO (centres undefined)
inactive: outcome (CRL-7250) | outcome (HEK293) | outcome (HaCat [1]) | max response (KB-3-1) 9.17% | max response (NIH3T3) 0.322% | outcome (HACAT [2]) | Potency (HEK293T) | Potency (C33A) | Potency (CAOV3) | Potency (CASKI) | Potency (Es-2) | Potency (HeLa)

O=C(c1ccc(F)cc1)C1CCN(CCn2c(=O)nc3n(c2=O)CCCC3)CC1
inactive: max response (CRL-7250) 3.3% | outcome (HEK293) | outcome (HaCat [1]) inactive; activator | max response (KB-3-1) -0.742% | max response (NIH3T3) -0.166% | outcome (HACAT [2]) inactive; activator | Potency (HEK293T) | Potency (C33A) | Potency (CAOV3) | Potency (Es-2) | Potency (HeLa)

COC(=O)C1C(CC(C)=O)C=CC(O)C12Oc1cc(C)cc(O)c1C2=O (centres undefined)
inactive: max response (CRL-7250) -4.03% | outcome (HEK293) | outcome (HaCat [1]) | max response (KB-3-1) 4.45% | max response (NIH3T3) 3.58% | outcome (HACAT [2]) | Potency (HEK293T) | Potency (C33A) | Potency (CAOV3) | Potency (CASKI) | Potency (Es-2) | Potency (HeLa)

CC(=O)O[C@@H]1[C@H](O[C@@H]2OC[C@](O)(CO)[C@H]2O)[C@@H](O[C@@H]2O[C@@H](C)[C@H](O)[C@@H](O)[C@H]2O)[C@H](OC(=O)[C@]23CCC(C)(C)C[C@H]2C2=CCC4[C@@]5(C)C[C@H](O)[C@H](O[C@@H]6O[C@H](C(=O)O)[C@@H](O)[C@H](O)[C@H]6O)[C@@](C)(C(=O)O)C5CC[C@@]4(C)[C@]2(C)CC3)O[C@@H]1C (some centres undefined)
inactive: max response (CRL-7250) -0.437% | outcome (HEK293) | outcome (HaCat [1]) | outcome (KB-3-1) | max response (NIH3T3) 2.52% | outcome (HACAT [2]) inactive [at 9.27 µM] | outcome (HEK293T) inactive [at 9.27 µM] | activity change, negative = cytotoxicity (C33A) -3.02% [at 11.6 µM] | activity change, negative = cytotoxicity (CASKI) 0.959% [at 11.6 µM] | activity change, negative = cytotoxicity (Es-2) 1.8% [at 11.6 µM] | activity change, negative = cytotoxicity (HeLa) 0.991% [at 11.6 µM]

COc1ccc2c3c1O[C@H]1C[C@@H](O)C=C[C@@]31CCN(C)C2
inactive: Potency (W2) | outcome (CRL-7250) | outcome (HEK293) | outcome (HaCat [1]) | outcome (KB-3-1) | max response (NIH3T3) -4.93% | outcome (HACAT [2]) | Potency (HEK293T) | Potency (C33A) | Potency (CAOV3) | Potency (CASKI) | Potency (Es-2) | Potency (HeLa)

CC12CCC3C(C)(C)C(O)CCC3(C)C1Cc1c(oc(C(=O)O)cc1=O)O2 (centres undefined)
inactive: outcome (CRL-7250) | outcome (HEK293) | outcome (HaCat [1]) | outcome (KB-3-1) | max response (NIH3T3) 1.94% | outcome (HACAT [2]) | Potency (HEK293T) | Potency (C33A) | Potency (CAOV3) | Potency (CASKI) | Potency (Es-2) | Potency (HeLa)

CC1=C2C(=O)C=C(CO)[C@@H]2[C@H]2OC(=O)[C@H](C)[C@@H]2[C@@H](O)C1
inactive: outcome (CRL-7250) | outcome (HEK293) | outcome (HaCat [1]) | max response (KB-3-1) 1.39% | max response (NIH3T3) -3.32% | outcome (HACAT [2]) | Potency (HEK293T) | Potency (C33A) | Potency (CAOV3) | Potency (CASKI) | Potency (Es-2) | Potency (HeLa)

C[C@@H]1C[C@H](O[C@@H]2O[C@H](CO[C@@H]3OC[C@](O)(CO)[C@H]3O)[C@@H](O)[C@H](O)[C@H]2O)CC(C)(C)[C@H]1/C=C/[C@@H](C)O
inactive: max response (CRL-7250) -2.76% | outcome (HEK293) | outcome (HaCat [1]) | outcome (KB-3-1) | outcome (NIH3T3) | outcome (HACAT [2]) inactive [at 17.4 µM] | Potency (HEK293T) | Potency (C33A) | Potency (CAOV3) | Potency (CASKI) | Potency (Es-2) | Potency (HeLa)

CN1CCC(c2c[nH]c3ccc(NC(=O)c4ccc(F)cc4)cc23)CC1
inactive: max response (CRL-7250) -9.85% | outcome (HEK293) | outcome (HaCat [1]) | max response (KB-3-1) 7.4% | max response (NIH3T3) -0.678% | outcome (HACAT [2]) | Potency (HEK293T) | Potency (C33A) | Potency (CASKI) | Potency (Es-2) | Potency (HeLa)

CC1=CC(=O)C[C@H]2[C@@H]1CC[C@@H](C)[C@]21CO[C@H](c2ccoc2)C1=O
inactive: max response (CRL-7250) 3.91% | outcome (HEK293) | outcome (HaCat [1]) | max response (KB-3-1) -0.71% | max response (NIH3T3) -2.85% | outcome (HACAT [2]) | Potency (HEK293T) | Potency (C33A) | Potency (CASKI) | Potency (Es-2) | Potency (HeLa)

C[C@@H]1CC[C@]2(C)C(C[C@@H](O)[C@H](O)[C@]23CO3)[C@@]1(C)CCc1ccoc1 (some centres undefined)
inactive: outcome (CRL-7250) | outcome (HEK293) | outcome (HaCat [1]) | max response (KB-3-1) 7.33% | max response (NIH3T3) -3.46% | outcome (HACAT [2]) | Potency (HEK293T) | Potency (C33A) | Potency (CAOV3) | Potency (CASKI) | Potency (Es-2) | Potency (HeLa)

CC(C)C1(O[C@@H]2O[C@H](CO)[C@@H](O)[C@H](O)[C@H]2O)CC=C(CO)CC1 (some centres undefined)
inactive: outcome (CRL-7250) | outcome (HEK293) | outcome (HaCat [1]) | max response (KB-3-1) -0.585% | max response (NIH3T3) 0.631% | outcome (HACAT [2]) | Potency (HEK293T) | Potency (C33A) | Potency (CASKI) | Potency (Es-2) | Potency (HeLa)

O=C(NCC(=O)N1CC[C@H](NC2CCC(O)(c3ccc(-c4ncccn4)cn3)CC2)C1)c1cccc(C(F)(F)F)c1 (some centres undefined)
inactive: max response (CRL-7250) -2.44% | outcome (HEK293) | outcome (HaCat [1]) | outcome (KB-3-1) | max response (NIH3T3) 3.11% | outcome (HACAT [2]) | Potency (HEK293T) | Potency (C33A) | Potency (CAOV3) | Potency (CASKI) | Potency (Es-2) | Potency (HeLa)

C1CCN2CC3C[C@@H](CN4CCCC[C@@H]34)[C@H]2C1
inactive: max response (CRL-7250) 3.38% | outcome (HEK293) | outcome (HaCat [1]) | max response (KB-3-1) 5.45% | max response (NIH3T3) -1.12% | outcome (HACAT [2]) | Potency (HEK293T) | Potency (C33A) | Potency (CAOV3) | Potency (CASKI) | Potency (Es-2) | Potency (HeLa)
